In PubChem BioAssay (Tox21):
Inconclusive results are not listed. Calls of active or inactive are those of the source. Calls follow the shape of the dose curve; as a rule, active = well fitted inhibition curve with a large enough effect in the repeat runs; inconclusive = weak or mixed curves; inactive = flat fitted curve, though single readings scatter.

biological target: Voltage-gated inwardly rectifying potassium channel KCNH2 (Homo sapiens) (UniProt Q12809); test: Human Ether-a-go-go-Related Gene (hERG) channel small molecule antagonists: fluorescence cell-based qHTS assay (AID 1671200); settings: hERG-U2OS cells, FluxOR thallium flux fluorescence; series mostly up to 76.8 µM; activity change, negative = inhibition: at the top concentration; also: nearly all actives have a fitted effect of over 50% in size
Excerpt: National Center for Advancing Translational Sciences [NCATS]
U.S. Environmental Protection Agency [EPA]
National Institutes of Environmental Health Sciences [NIEHS]
National Toxicology Program [NTP]
U.S. Food and Drug Administration [FDA]
Mutations in the hERG channel cause Long QT (LQT) syndrome. LQT syndrome is a cardiac disorder which can cause ventricle arrhythmia and sudden death. Additionally, compounds which block the hERG channel can cause acquired LQT syndrome. Several FDA approved drugs have been removed from the market due to their hERG blocking activity. A cell-based hERG channel inhibition assay can be used to screen chemical compounds that inhibit hERG channel. This assay measures hERG channel activity using thallium ions as surrogate ions to measure potassium into the cells.
Tox21 Assay Protocol Summary:
hERG-U2OS cells were resuspended in culture medium and dispensed into 1536-well, black wall/clear-bottom plates at 1000cells/well/3uL using a Multidrop Combi dispenser (Thermo Fisher, Waltham, MA). After plates were incubated at 37 C overnight, 3 uL of Loading Buffer provided by FluxOR II Potassium Ion Channel Assay kit (Thermo, Carlsbad, CA) was added to each well. The assay plates were then incubated at room temperature in the dark for 1h. […] After the assay plates were incubated at room temperature for 10 min, 1 uL of Stimulus Buffer provided by FluxOR II Potassium Ion Channel Assay kit was added into each well and fluorescence intensity (480nm excitation/540nm emission) was continuously measured for 2 min at 1 second intervals using a Functional Drug Screening System (FDSS) 7000EX kinetic plate reader (Hamamatsu, Japan).
% is scaled to controls: 0 for no effect and ±100 for the full control effect.

Voltage-gated inwardly rectifying potassium channel KCNH2 (Homo sapiens), sequence (Q12809 whole entry, looked up): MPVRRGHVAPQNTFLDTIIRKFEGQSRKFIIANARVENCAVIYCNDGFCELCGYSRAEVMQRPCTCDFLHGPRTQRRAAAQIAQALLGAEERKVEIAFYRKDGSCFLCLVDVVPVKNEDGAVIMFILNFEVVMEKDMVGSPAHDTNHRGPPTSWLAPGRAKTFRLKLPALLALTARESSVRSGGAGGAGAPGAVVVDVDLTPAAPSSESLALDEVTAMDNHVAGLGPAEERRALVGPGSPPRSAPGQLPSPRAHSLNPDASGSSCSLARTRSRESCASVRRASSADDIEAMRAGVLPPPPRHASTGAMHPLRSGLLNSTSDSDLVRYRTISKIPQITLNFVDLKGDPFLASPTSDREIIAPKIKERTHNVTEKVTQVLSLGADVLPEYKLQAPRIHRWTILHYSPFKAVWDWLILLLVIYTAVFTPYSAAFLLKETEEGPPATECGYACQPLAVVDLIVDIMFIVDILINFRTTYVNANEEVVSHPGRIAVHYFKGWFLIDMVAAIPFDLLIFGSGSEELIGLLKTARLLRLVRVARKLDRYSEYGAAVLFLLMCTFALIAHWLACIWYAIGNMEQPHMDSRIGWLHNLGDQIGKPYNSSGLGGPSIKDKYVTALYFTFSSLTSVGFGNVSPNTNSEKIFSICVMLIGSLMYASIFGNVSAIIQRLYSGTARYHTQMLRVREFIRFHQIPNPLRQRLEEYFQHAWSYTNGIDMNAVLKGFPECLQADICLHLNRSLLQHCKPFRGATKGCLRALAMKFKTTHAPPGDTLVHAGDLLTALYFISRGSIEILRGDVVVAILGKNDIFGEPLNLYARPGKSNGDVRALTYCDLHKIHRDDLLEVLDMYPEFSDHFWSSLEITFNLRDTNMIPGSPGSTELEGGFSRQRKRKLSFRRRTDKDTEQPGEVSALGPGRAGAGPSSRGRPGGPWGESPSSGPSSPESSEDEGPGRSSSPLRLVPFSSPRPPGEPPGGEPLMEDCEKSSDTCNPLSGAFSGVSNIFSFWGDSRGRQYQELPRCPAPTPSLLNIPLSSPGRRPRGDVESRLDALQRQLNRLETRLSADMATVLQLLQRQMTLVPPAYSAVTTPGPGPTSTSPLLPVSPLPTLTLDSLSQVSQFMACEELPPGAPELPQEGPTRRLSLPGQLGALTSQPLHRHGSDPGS

Compound | activity change, negative = inhibition
CC1(C)S[C@@H]2[C@H](N=CN3CCCCCC3)C(=O)N2[C@H]1C(=O)O | 0.939% [at 35.3 µM] (inactive)
COC(=O)C1CC(=O)C(C(=O)OC)CC1=O (stereo not given) | 0.39% [at 6.97 µM] (inactive)
CCCCCCOC(=O)CC | 3.72% (inactive)
CCCC/C=C/C=C\C=O | -5.57% (inactive)
CCOC(=O)c1ccc(OC(=O)CCCCCN=C(N)N)cc1 | 7.23% [at 35.3 µM] (inactive)
CC(=C(CCOC(=O)C(C)C)SSC(CCOC(=O)C(C)C)=C(C)N(C=O)Cc1cnc(C)nc1N)N(C=O)Cc1cnc(C)nc1N | -25% [at 35.3 µM] (inactive)
CCC(CC)CO | -0.867% (inactive)
OCCCCC(O)CO (stereo not given) | -0.186% (inactive)
CC(C)CCCC(C)(C)O | 2.61% (inactive)
O=C1O[C@@H]2[C@@H](O)[C@H](O)O[C@@H]2[C@H]1O | 0.03% (inactive)
COc1ccc2c(c1)C(=O)N(CCc1ccc(S(=O)(=O)NC(=O)NC3CCCCC3)cc1)C(=O)C2(C)C | -1.01% [at 35.3 µM] (inactive)
CCCCCCCC/C=C\CCCCCCCC(=O)OCCCC | -0.621% [at 15.8 µM] (inactive)
Cc1cccc(C)c1OCC(C)N (stereo not given) | -1.58% [at 35.3 µM] (inactive)
C[C@H](N)[C@H](O)c1cccc(O)c1 | 3.1% [at 35.3 µM] (inactive)
NC(CO)C(=O)NNCc1ccc(O)c(O)c1O (stereo not given) | 1.53% [at 35.3 µM] (inactive)
c1ccc2c(c1)ccc1c3ccccc3ccc21 | 3.71% [at 35.3 µM] (inactive)
CN1CCN(CC(=O)N2c3ccccc3C(=O)Nc3cccnc32)CC1 | -0.112% [at 6.97 µM] (inactive)
Nc1nnc(-c2cccc(Cl)c2Cl)c(N)n1 | 2.17% [at 35.3 µM] (inactive)
COc1ccc(-c2cc(=O)c3c(O)cc(O[C@@H]4O[C@H](CO[C@@H]5O[C@@H](C)[C@H](O)[C@@H](O)[C@H]5O)[C@@H](O)[C@H](O)[C@H]4O)cc3o2)cc1O | 2.94% [at 35.3 µM] (inactive)
CCCCOC(=O)c1ccccc1 | -5.79% (inactive)

Compound | activity change, negative = inhibition
COc1ccc(Br)c(C)c1 | 8.08% (inactive)
CCOCCOC(=O)/C=C/c1ccc(OC)cc1 | 2.46% [at 35.3 µM] (inactive)
CC(COC(C)(C)C)OCCCO (stereo not given) | 1.16% (inactive)
O=C(O)Cc1cn(-c2ccccc2)nc1-c1ccc(Cl)cc1 | 6.33% [at 35.3 µM] (inactive)
CC(C)c1ccc2cc(C(C)C)ccc2c1 | -13.6% (inactive)
Cc1ccccc1C(=O)Nc1ccc(C(=O)N2CCCC(N(C)C)c3ccccc32)cc1 (stereo not given) | -5.17% [at 35.3 µM] (inactive)
Oc1ccccc1-c1nnco1 | 3.12% [at 35.3 µM] (inactive)
COc1cc2c(cc1OC)[C@@H]1CC(=O)[C@@H](CC(C)C)CN1CC2 | 3.35% [at 35.3 µM] (inactive)
Brc1ccc(-c2ccccc2)cc1 | -24.9% (inactive)
CC(C)C[C@H](NC(=O)CNC(=O)[C@H](Cc1ccc(O)cc1)NC(=O)[C@H](CO)NC(=O)[C@H](Cc1c[nH]c2ccccc12)NC(=O)[C@H](Cc1cnc[nH]1)NC(=O)[C@@H]1CCC(=O)N1)C(=O)N[C@@H](CCCN=C(N)N)C(=O)N1CCC[C@H]1C(=O)NCC(N)=O (stereo in doubt) | -0.952% [at 35.3 µM] (inactive)
NNc1nnc(NN)c2ccccc12 | 1.36% [at 35.3 µM] (inactive)
C=C(C)C(=O)OCC(C)(C)COC(=O)C(=C)C | -4.27% (inactive)
C=C(C)C(=O)OCCOP(=O)(O)OCCOC(=O)C(=C)C | 2.78% (inactive)
CC(C)=O | 0.0144% (inactive)
Nc1ncnc(Nc2ccccc2)n1 | 11.3% [at 35.3 µM] (inactive)
Nc1cccc(O)c1 | 1.9% (inactive)
ClCCCl | 0.254% (inactive)
CC/C=C\CC1=C(C)CCC1=O | 4.32% (inactive)
O=C1c2cccc3c2[C@H](CCC3)CN1[C@@H]1CN2CCC1CC2 | -25.5% [at 35.3 µM] (inactive)
CCCCCCCCCC(C)=O | -6.3% (inactive)
